Assay results as given in PubChem BioAssay (Tox21).
Where “and” joins values, the source holds several entries; their conditions need not be identical. Identical values can stand only once. Inconclusive results are not listed. A call without a number means that no potency is given here. Some structures have more than one record in an assay (separate samples or runs), and their calls can disagree. Calls of active or inactive are those of the source. Unless noted, the call rests on the fitted dose curve.

Experiments:
[1] = Nuclear factor erythroid 2-related factor 2/antioxidant responsive element (Nrf2/ARE) small molecule agonists: qHTS cell viability counter screen in human keratinocytes (AID 1919968; active means well fitted curve in the direction sought with a large enough effect in the repeat runs; an effect the other way counts as inactive or inconclusive; further: nearly all actives have a fitted effect of over 55% in size; further: potency means the concentration at half of the fitted maximal effect)
Procedure, shortened: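 Cytotoxicity was multiplexed with the Nrf2/ARE luciferase assay in the same wells. Stably transfected HaCaT keratinocytes were treated with test compounds for 23 h at 37 C. Cell viability was then measured by CellTiter-Fluor fluorescence.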

[2] = Nuclear factor erythroid 2-related factor 2/antioxidant responsive element (Nrf2/ARE) small molecule agonists: luciferase reporter gene qHTS assay in human keratinocytes (AID 1919969); further: nearly all actives have a fitted effect of over 35% in size; further: potency means the concentration at half of the fitted maximal effect
[3] = biological target: Gonadotropin-releasing hormone receptor (Homo sapiens) (UniProt P30968); experiment: Human gonadotropin-releasing hormone receptor (GnRHR) small molecule agonists, calcium flux assay in GnRHR-HEK293 cells (AID 1920063); further: nearly all actives have a fitted effect of over 35% in size; further: potency means the concentration at half of the fitted maximal effect
Sequence of Gonadotropin-releasing hormone receptor (Homo sapiens) (P30968 whole entry, looked up): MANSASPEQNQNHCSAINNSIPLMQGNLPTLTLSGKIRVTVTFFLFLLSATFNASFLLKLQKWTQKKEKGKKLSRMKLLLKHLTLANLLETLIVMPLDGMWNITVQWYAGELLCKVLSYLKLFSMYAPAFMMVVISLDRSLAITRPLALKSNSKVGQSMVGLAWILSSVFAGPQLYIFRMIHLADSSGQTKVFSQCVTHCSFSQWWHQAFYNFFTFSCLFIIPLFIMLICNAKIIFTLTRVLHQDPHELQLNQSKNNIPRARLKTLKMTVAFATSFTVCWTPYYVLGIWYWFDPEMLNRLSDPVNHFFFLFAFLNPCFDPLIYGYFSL
Procedure, shortened: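 Agonist activity was measured as intracellular calcium flux in HEK293 cells engineered to stably express human GnRHR. After dye loading for 1 hour at 37 C, compounds in DMSO were added and fluorescence was followed for 3 minutes.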

[4] = biological target: KiSS-1 receptor (Homo sapiens) (UniProt Q969F8); experiment: Human kisspeptin (KISS1R) small molecule agonists, calcium flux assay in KISS1R-HEK293 cells (AID 1920064; active means well fitted curve in the direction sought with a large enough effect in the repeat runs; an effect the other way counts as inactive or inconclusive)
Sequence of KiSS-1 receptor (Homo sapiens) (Q969F8 whole entry, looked up): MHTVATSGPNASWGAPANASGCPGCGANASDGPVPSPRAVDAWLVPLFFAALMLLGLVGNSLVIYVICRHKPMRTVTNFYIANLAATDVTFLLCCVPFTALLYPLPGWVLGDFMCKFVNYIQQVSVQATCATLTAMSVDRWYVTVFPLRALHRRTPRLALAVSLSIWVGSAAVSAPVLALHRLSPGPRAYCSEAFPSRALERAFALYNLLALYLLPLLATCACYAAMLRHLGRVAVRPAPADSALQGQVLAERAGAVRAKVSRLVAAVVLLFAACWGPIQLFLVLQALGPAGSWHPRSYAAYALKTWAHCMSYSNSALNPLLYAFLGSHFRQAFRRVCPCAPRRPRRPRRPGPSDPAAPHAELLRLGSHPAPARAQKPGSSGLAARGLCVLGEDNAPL
Procedure, shortened: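 Agonist activity is monitored as intracellular calcium rise in engineered HEK293 cells carrying human KISS1R. Cells are dye-loaded for 1 h at 37 C before compound addition, and fluorescence is recorded for 3 min.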

[5] = G protein-coupled receptor (GPCR) small molecule agonists, calcium flux assay: HEK293 wild type cell line counter screen (AID 1920065)
Procedure, shortened: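 Seed cells, incubate 18 h (37 C, 5% CO2); add calcium dye, 1 h at 37 C; pin-transfer compounds, ATP control or DMSO; read fluorescence 480/540 nm each second for 3 min.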

[6] = p53 small molecule agonists, cell-based qHTS assay with human liver microsomes (AID 1963577);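 further: p53 response element beta-lactamase reporter cells with liver microsomes plus NADPH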
Procedure, shortened: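 Reporter activation was measured by LiveBLAzer fluorescence intensity in p53RE-bla cells, which had been exposed to compounds for 16 h at 37 C alongside 0.5 mg/mL human liver microsomes and 0.5 mg/mL NADPH (final concentrations).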

[7] = p53 small molecule agonists, cell-based qHTS assay with rat liver microsomes (AID 1963578)
Procedure, shortened: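 Compound in DMSO added to p53RE-bla cells 5 h post-plating; rat microsomes/NADPH 0.5 mg/mL final; 16 h, 37 C; LiveBLAzer 2 h RT.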

[8] = p53 small molecule agonists, cell-based qHTS assay with human liver microsomes: qHTS cell viability counter screen (AID 1963579); further: nearly all actives have a fitted effect of over 45% in size; further: potency means the concentration at half of the fitted maximal effect
Procedure, shortened: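 HLM-supplemented (0.5 mg/mL final) and NADPH-supplemented (0.5 mg/mL final) p53RE-bla cultures, 4,000 cells per well, were dosed with compounds in DMSO for 16 h at 37 C; luminescent ATP detection (CellTiter-Glo, 30 min, room temperature) quantified surviving cells.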

[9] = p53 small molecule agonists, cell-based qHTS assay with rat liver microsomes: qHTS cell viability counter screen (AID 1963580); further: nearly all actives have a fitted effect of over 45% in size; further: potency means the concentration at half of the fitted maximal effect
Procedure, shortened: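 After the beta-lactamase ratio was read, CellTiter-Glo was added to the same wells and luminescence measured at 30 min; cells had been treated 16 h at 37 C with compounds, rat liver microsomes and NADPH (0.5 mg/mL final each).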

[10] = p53 small molecule agonists, cell-based qHTS assay: qHTS cell viability counter screen (AID 1963581); further: nearly all actives have a fitted effect of over 45% in size; further: potency means the concentration at half of the fitted maximal effect
Procedure, shortened: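 Viability was counter-screened in parallel with the p53 agonist reporter by measuring intracellular ATP luminescence in the same HCT-116 p53RE-bla wells after 16 h compound treatment at 37 C.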

[11] = biological target: 5-hydroxytryptamine receptor 2A (Homo sapiens) (UniProt P28223); experiment: 5-hydroxytryptamine receptor 2A (HTR2A) small molecule antagonists, cell-based qHTS assay (AID 1963586); further: nearly all actives have a fitted effect of over 45% in size; further: potency means the concentration at half of the fitted maximal effect
Sequence of 5-hydroxytryptamine receptor 2A (Homo sapiens) (P28223 whole entry, looked up): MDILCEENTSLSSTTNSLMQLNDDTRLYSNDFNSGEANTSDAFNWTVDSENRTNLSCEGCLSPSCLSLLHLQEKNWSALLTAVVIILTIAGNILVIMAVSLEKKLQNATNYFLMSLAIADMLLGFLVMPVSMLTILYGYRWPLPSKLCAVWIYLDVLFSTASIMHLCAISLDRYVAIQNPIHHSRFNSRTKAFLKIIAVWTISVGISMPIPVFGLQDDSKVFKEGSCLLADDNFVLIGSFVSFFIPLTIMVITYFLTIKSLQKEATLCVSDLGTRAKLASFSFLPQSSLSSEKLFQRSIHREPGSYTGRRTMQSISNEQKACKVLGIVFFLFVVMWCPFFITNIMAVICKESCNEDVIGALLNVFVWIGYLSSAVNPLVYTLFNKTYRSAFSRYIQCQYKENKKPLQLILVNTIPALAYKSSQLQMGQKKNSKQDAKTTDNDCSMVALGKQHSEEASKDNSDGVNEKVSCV
Procedure, shortened: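 CHO cells stably expressing human HTR2A were plated for 18 h at 37 C, then loaded with calcium dye for 1 h. Compounds were preincubated 5 min at room temperature before DOI (4 nM solution) was added. Kinetic fluorescence was read for 3 min.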

[12] = biological target: 5-hydroxytryptamine receptor 2A (Homo sapiens) (UniProt P28223); experiment: 5-hydroxytryptamine receptor 2A (HTR2A) small molecule agonists, cell-based qHTS assay (AID 1963587); further: nearly all actives have a fitted effect of over 30% in size; further: potency means the concentration at half of the fitted maximal effect
Procedure, shortened: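 CHO cells stably expressing human HTR2A, plated 18 h, loaded with calcium dye 1 h at 37 C. Agonist mode: compounds added and intracellular calcium fluorescence recorded kinetically for 2 min at 1 sec intervals.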

[13] = biological target: Muscarinic acetylcholine receptor M1 (Homo sapiens) (UniProt P11229); experiment: Cholinergic receptor muscarinic 1 (CHRM1) small molecule antagonists, cell-based qHTS assay (AID 1963588); further: nearly all actives have a fitted effect of over 40% in size
Sequence of Muscarinic acetylcholine receptor M1 (Homo sapiens) (P11229 whole entry, looked up): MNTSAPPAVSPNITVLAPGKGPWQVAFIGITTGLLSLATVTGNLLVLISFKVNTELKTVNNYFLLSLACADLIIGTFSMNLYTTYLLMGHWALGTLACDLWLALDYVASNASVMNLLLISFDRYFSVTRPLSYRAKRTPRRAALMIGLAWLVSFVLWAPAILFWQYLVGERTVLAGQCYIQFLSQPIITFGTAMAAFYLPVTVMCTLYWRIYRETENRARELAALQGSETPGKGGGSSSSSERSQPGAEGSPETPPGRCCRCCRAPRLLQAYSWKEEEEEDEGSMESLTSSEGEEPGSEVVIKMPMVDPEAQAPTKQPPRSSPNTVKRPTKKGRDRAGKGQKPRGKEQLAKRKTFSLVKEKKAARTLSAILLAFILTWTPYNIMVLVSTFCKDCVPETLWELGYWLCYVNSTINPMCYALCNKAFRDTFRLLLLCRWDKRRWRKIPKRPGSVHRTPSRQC
Procedure, shortened: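 Compounds were tested at 15 concentrations in three independent runs. Dye-loaded CHRM1-CHO cells were exposed 5 min at room temperature before stimulation by acetylcholine added at 50nM. Intracellular calcium was read kinetically on FDSS for 3 min.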

[14] = biological target: Muscarinic acetylcholine receptor M1 (Homo sapiens) (UniProt P11229); experiment: Cholinergic receptor muscarinic 1 (CHRM1) small molecule agonists, cell-based qHTS assay (AID 1963589); further: nearly all actives have a fitted effect of over 35% in size
Procedure, shortened: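 Cells were plated and incubated 18 h at 37 C/5% CO2, loaded with calcium dye for 1 h at 37 C, then treated with compounds in DMSO. Fluorescence was recorded kinetically at 1 sec intervals.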

[15] = cAMP Responsive Elements (CRE) small molecule agonists, cell-based qHTS assay (AID 1963590)
Procedure, shortened: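 Cells carrying a CRE-driven beta-lactamase reporter (HEK 293T) are seeded, incubated overnight (18 h), and treated with test compounds for 3 h at 37 C; reporter activity is then detected with a FRET substrate after 2 h at room temperature.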

[16] = biological target: Beta-2 adrenergic receptor (Homo sapiens) (UniProt P07550); experiment: Adrenergic beta2 receptor (ADRB2) small molecule antagonists, cell-based qHTS assay (AID 1963592); further: series mostly up to about 92 µM; nearly all actives have a fitted effect of over 50% in size
Sequence of Beta-2 adrenergic receptor (Homo sapiens) (P07550 whole entry, looked up): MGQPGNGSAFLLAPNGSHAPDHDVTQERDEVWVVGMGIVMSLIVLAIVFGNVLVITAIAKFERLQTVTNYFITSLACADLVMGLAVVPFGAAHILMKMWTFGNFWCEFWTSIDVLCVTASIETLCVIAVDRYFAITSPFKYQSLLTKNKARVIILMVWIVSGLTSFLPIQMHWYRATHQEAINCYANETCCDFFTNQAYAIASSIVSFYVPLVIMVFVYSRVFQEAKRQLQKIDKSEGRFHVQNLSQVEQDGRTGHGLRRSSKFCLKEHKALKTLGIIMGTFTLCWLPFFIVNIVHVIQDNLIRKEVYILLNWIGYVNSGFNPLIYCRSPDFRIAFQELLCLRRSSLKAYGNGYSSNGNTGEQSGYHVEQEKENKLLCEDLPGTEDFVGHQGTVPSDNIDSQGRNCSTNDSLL
Procedure, shortened: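 Assay format: CHO-ADRB2 cells, 18-20hr seeding at 37C/5% CO2, then compound plus 1nM isoproterenol agonist mix for 0.5hr RT. Homogeneous time-resolved fluorescence cAMP detection after 1hr, expressed as 665/615 nm ratio.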

[17] = biological target: D(2) dopamine receptor (Homo sapiens) (UniProt P14416); experiment: Dopamine D2 receptor (DRD2) small molecule antagonists, cell-based qHTS assay (AID 1963595; active means well fitted inhibition curve with a large enough effect in the signal ratio in the repeat runs, with a control signal flat; the % refers to the signal ratio; further: potency means the concentration at half of the fitted maximal effect)
Sequence of D(2) dopamine receptor (Homo sapiens) (P14416 whole entry, looked up): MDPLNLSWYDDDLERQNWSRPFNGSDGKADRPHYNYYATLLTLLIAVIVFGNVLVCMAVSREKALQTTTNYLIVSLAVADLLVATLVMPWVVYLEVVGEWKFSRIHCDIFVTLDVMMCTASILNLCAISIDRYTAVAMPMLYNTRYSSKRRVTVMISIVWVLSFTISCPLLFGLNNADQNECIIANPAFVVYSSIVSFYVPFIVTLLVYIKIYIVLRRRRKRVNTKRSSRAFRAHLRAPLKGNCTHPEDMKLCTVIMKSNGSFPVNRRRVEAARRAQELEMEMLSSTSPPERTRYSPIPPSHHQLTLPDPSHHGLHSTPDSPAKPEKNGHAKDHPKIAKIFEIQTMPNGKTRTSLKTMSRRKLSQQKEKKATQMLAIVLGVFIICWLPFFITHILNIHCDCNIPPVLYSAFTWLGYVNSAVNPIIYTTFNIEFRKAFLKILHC
Procedure, shortened: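 Human DRD2 antagonist qHTS measuring cAMP by HTRF. The cells are exposed to compound for 10 min, then to NKH477 (200 nM) and quinpirole (12 nM) for 30 min at RT, with Ro20-1724 (0.1 mM) present throughout.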

[18] = p53 small molecule agonists, cell-based qHTS assay (AID 1963582; active means well fitted activation curve with a large enough effect in the signal ratio in the repeat runs, not every such curve was filed as active; the % refers to the signal ratio)
Procedure, shortened: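 Cells carrying a p53-responsive bla reporter are treated with test compounds for 16 h at 37 C; beta-lactamase activity is then detected with LiveBLAzer B/G FRET substrate after 2 h at room temperature.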

[19] = cAMP Responsive Elements (CRE) small molecule antagonists, cell-based qHTS assay (AID 1963591; active means well fitted inhibition curve with a large enough effect in the signal ratio in the repeat runs, not every such curve was filed as active; the % refers to the signal ratio)
Procedure, shortened: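 Cells (CRE-bla HEK 293T, DMEM with 10% dialyzed FBS and 25 mM HEPES) are seeded and incubated 18 h. Compounds are added with NKH477 agonist at 0.25 uM final for 3 h, then FRET substrate for 2 h.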

[20] = biological target: D(2) dopamine receptor (Homo sapiens) (UniProt P14416); experiment: Dopamine D2 receptor (DRD2) small molecule agonists, cell-based qHTS assay (AID 1963594); further: nearly all actives have a fitted effect of over 35% in size
Procedure, shortened: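 HEK293 cells stably expressing human DRD2, pre-treated with PDE inhibitor Ro20-1724 (0.1 mM final) and compound 10 min at room temperature, then stimulated with NKH477 (200nM […]) for 30 min. cAMP read by HTRF (665/620 nm).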

Row | SMILES | Potency [1] | Potency [2] | Potency [3] | Potency [4] | Potency [5] | Potency [6] | Potency [7] | Potency [8] | Potency [9] | Potency [10] | Potency [11] | Potency [12] | Potency [13] | Potency [14] | Potency [15] | Potency [16] | Potency [17] | Potency [18] | Potency [19] | Potency [20]
1 | C[C@H]1CCCC(=O)CCC/C=C/c2cc(O)cc(O)c2C(=O)O1 | 58.9 µM (active) and inactive | inactive | inactive | inactive | inactive | inactive | inactive | inactive | inactive | inactive | inactive | inactive | inactive | inactive | inactive | inactive | inactive | – | – | –
2 | O=C(O)CCCc1ccc(N(CCCl)CCCl)cc1 | inactive | inactive | inactive | inactive | inactive | inactive | inactive | inactive | inactive | inactive | – | – | – | – | – | inactive | inactive | inactive | inactive | –
3 | C=CCc1ccc2c(c1)OCO2 | inactive | inactive | inactive | inactive | inactive | inactive | inactive | inactive | inactive | inactive | – | – | – | – | inactive | inactive | inactive | inactive | inactive | inactive
4 | CCCCCCCCn1sccc1=O | 1.22 µM (active) and 1.43 µM (active) | 612 nM (active) and 641 nM (active) | inactive | inactive | inactive | inactive | inactive | 40.9 µM (active) and inactive | 4.09 µM (active) and 1.35 µM (active) | 40.9 µM (active) and 38.1 µM (active) | inactive and 1.11 µM (active) | inactive and 25.7 µM (active) | inactive | inactive | – | inactive | inactive | – | – | –
5 | CCCCCCCCCCCCCCCC[n+]1ccccc1 | 29.8 µM (active) [middle of 4 runs] | inactive | 25.7 µM (active) and 38.9 µM (active) and 17.1 µM (active) | inactive | inactive | inactive | inactive | 36.3 µM (active) and 40.2 µM (active) and inactive | 42.7 µM (active) and inactive | 45.8 µM (active) and inactive | – | – | – | – | – | inactive | inactive and 60.3 µM (active) | inactive | – | inactive
6 | CCCC1COC(Cn2cncn2)(c2ccc(Cl)cc2Cl)O1 (configuration not stated) | inactive | inactive | inactive | inactive | inactive | inactive | inactive | inactive | inactive | inactive | inactive | inactive | inactive | inactive | – | inactive | – | – | inactive | inactive
7 | O=[N+]([O-])c1ccc(Cl)cc1 | inactive | inactive | inactive | inactive | inactive | inactive | inactive | inactive | inactive | inactive | inactive | – | inactive | inactive | inactive | inactive | inactive | – | inactive | inactive
